Compound activity (PubChem BioAssay)
AmpC inh det – blocks E. coli AmpC beta-lactamase in presence of detergent. P00811. purified AmpC, nitrocefin hydrolysis with detergent. Potency, µM (highest dose often 28.7 µM), without a hit: top-dose activity change, negative = inhibition. actives 0.09% (n = 71,000); active = well fitted curve in the direction sought with a large enough effect; inconclusive = small, poorly fitted or top-dose-only effect; note: % is set by controls: 0 for no effect and ±100 for the full control effect
Target sequence (P00811 whole entry, looked up): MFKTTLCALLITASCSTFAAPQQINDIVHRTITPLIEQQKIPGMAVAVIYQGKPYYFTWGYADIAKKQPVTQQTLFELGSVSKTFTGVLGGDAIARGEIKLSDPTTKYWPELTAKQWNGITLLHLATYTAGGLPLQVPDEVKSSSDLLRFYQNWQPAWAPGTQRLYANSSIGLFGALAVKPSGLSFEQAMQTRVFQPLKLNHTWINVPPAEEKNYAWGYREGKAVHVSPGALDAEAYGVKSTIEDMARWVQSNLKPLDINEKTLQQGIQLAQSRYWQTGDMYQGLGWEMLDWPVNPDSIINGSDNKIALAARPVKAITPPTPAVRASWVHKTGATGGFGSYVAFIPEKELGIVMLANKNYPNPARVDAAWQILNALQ
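E. coli AmpC (5.3 nM) in 20 mM phosphate pH 7.0 with 0.01% Triton X-100, preincubated 15 min RT with compound; nitrocefin (2 uL of 800 uM stock) hydrolysis followed by 480 nm absorbance every 20 s over 4 min.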
AmpC nodet inh – blocks E. coli AmpC beta-lactamase in absence of detergent; P00811; AmpC nitrocefin hydrolysis, absorbance 480 nm, no detergent; Potency, µM (doses to about 28.7 µM), for the others: at the top dose activity change, negative = inhibition; actives 1.8% (n = 71,000); AID 585; note: % of control where 0% means no effect
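Enzyme, pH 7.0 phosphate. Compound titrations were pre-incubated with AmpC for 15 min at room temperature before nitrocefin (stock 800 uM) addition; product formation was recorded at 480 nm every 20 s for 4 min.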
LT uptake inh – anthrax lethal toxin internalization inhibition. Cells, anthrax lethal toxin internalization, FRET ratio (460/530). Potency, µM (doses to about 40 µM), for inactives: at the highest dose activity change, negative = inhibition, usual class: inhibitors. actives 0.67% (n = 70,000); note: % is set by controls: 0 for no effect and ±100 for the full control effect; nearly all actives have a fitted effect of over 50% in size
SmPrx2 inh – Schistosoma mansoni Prx2 inhibition; Potency, µM; S. mansoni Prx2 activity coupled to TGR/GSH (TGR is thioredoxin glutathione reductase), NADPH fluorescence loss, qHTS; AID 448; actives 0.07% (n = 65,000)
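Activity is read as the drop in NADPH fluorescence (365/450 nm), recorded every 30 sec for 8 min after H2O2 addition. Prx2 is coupled to TGR-driven NADPH oxidation through glutathione, in phosphate buffer pH 7.4.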
Numbers without * were called inactive; ? = inconclusive; . = no result given; ! = repeats disagree; [ ] = dose if it differs, or a comment. Sampled rows, rich in hits. Any-hit rate of the full collection: about 2.6%. Unless noted, calls come from the whole dose curve. Potency is the fitted concentration of half-maximal effect.

SMILES	AmpC inh det	AmpC nodet inh	LT uptake inh	SmPrx2 inh
COc1ccccc1S(=O)(=O)Cc1ccc(C(=O)N2CCOCC2)o1	13%	3.2µM*[single pt active]	-1%	>57
CCN1CCN(Cc2nc3c(c(=O)n(C)c(=O)n3C)n2Cc2ccc(Cl)cc2Cl)CC1	8%	-21%	?	>57
COc1cccc(-c2nccc(-n3ccnc3)n2)c1	13µM*	10µM*	?	>57
CCOc1ccc2[nH]c(C)cc(=O)c2c1	14%	4µM*[single pt active]	-11%	>57
N#Cc1c(-c2ccccc2)cc(-c2ccco2)c(C#N)c1N	12%	6.3µM*	?	.
CC(C)CC12CN3CCN(CC(C3)C1O)C2 (stereo not drawn)	0%	-4%	9%	.
CCc1nn2cc(-c3ccccc3)nc2s1	-2%	26%	9%	>57
CN(C)c1ccc(-c2ccc3ncnc(-n4ccnc4)c3c2)cc1	11%	78%	7.9µM*	>11
CC(C)C(=O)Nc1ccccc1N1CCN(C(=O)c2ccccc2)CC1	-5%	-8%	0%	>57
O=C(Nc1ccccc1)N(Cc1ccc2c(c1)OCO2)Cc1nc2ccccc2c(=O)[nH]1	0%	-5%	-10%	>57
Cc1ccccc1C1CC(c2ccc(Br)cc2)Nc2nc(N)nn21 (stereo not drawn)	12%	97%	-15%	>57
C=CC(C)(O)CCCC(C)CCCC(C)CCCC(C)C (stereo not drawn)	7%	1%	?	.
Cn1c(Cn2c(=O)sc3ccccc32)nnc1SCC(=O)Nc1cccc(F)c1	13%	4µM*[single pt active]	-2%	>57
CCCCNC(=O)Cn1c(=O)n(C)c2ccccc21	9%	4µM*[single pt active]	-12%	>57
O=C(Nc1cc(Cl)ccc1O)c1cc2n(n1)C(C(F)(F)F)CC(c1ccc3c(c1)OCO3)N2 (stereo not drawn)	-3%	7.9µM*	?	>57
O=C(CSc1nc2c(cnn2-c2ccccc2)c(=O)[nH]1)c1ccc(Cl)cc1	-1%	7.9µM*	2%	>57
CN1C(=O)CSc2ccc(NC(=O)Nc3ccccn3)cc21	5%	0%	-14%	>57
COc1ccc(C2c3sc(=O)[nH]c3SC3C(=O)N(c4ccccc4)C(=O)C32)cc1 (stereo not drawn)	11%	4µM*[single pt active]	-16%	>57
CCOC(=O)N1CCN(c2c(N3CCC(N4CCCCC4)CC3)c(=O)c2=O)CC1	12%	4µM*[single pt active]	11%	>57
CCOC(=O)c1c(NC(=O)c2noc3c2CCCC3)sc(C)c1C	2%	13%	8%	>57
O=C(NCC1CCCO1)c1nnc(Cc2ccc(F)cc2)o1 (stereo not drawn)	9%	9%	17%	>57
Cc1nonc1NC(=O)CSc1nnc(-c2ccoc2C)n1CC(C)C	10%	24%	?	>57
O=C(CSc1nnc2c(n1)[nH]c1ccc(F)cc12)OCc1ccccc1	7%	10µM*	-7%	>57
COc1ccc(C2CC(c3ccc(Cl)cc3Cl)n3nc(N)nc3N2)cc1 (stereo not drawn)	14%	108%	14%	>57
O=C(CSc1nnc(CCCO)n1-c1ccccc1)NCCc1ccccc1	-2%	22%	?	>57
SMILES	AmpC inh det	AmpC nodet inh	LT uptake inh	SmPrx2 inh
CCN1CCN(CCC(=O)Nc2ccccc2OC)CC1	-5%	-3%	-12%	>57
c1ccc(-c2cccc(N3CCC4(CCNCC4)CC3)c2)cc1	-3%	113%	10µM*	>57
O=C(NCCN1CCCCCC1)c1ccc(CS(=O)(=O)c2ccc(Br)cc2)o1	8%	4µM*[single pt active]	?	>57
OC(COc1ccc(Cl)cc1)CN1CCCCC1 (stereo not drawn)	1%	-2%	-17%	>57
COCCCNC(=O)c1ccc(Cn2c(=O)[nH]c3ccccc3c2=O)cc1	14%	4µM*[single pt active]	?	>57
Cc1cc(=O)oc2c1ccc1oc(/C(=N/O)c3ccccc3)c(C)c12	1%	-11%	10µM*	.
O=C1CC(c2ccc(S(=O)(=O)NC3CC3)cc2)CN1 (stereo not drawn)	15%	4µM*[single pt active]	13%	>57
COC(=O)c1sc2nc(-c3ccco3)ccc2c1N	-4%	-10%	3%	>57
CCOC(=O)N1CCN(C(=O)C2CCN(S(=O)(=O)N3CCCC3)CC2)CC1	2%	12%	?	>57
COC(=O)c1cccc(C(=O)Nc2ccc(C)cc2)n1	-4%	23%	5µM*	>57
CC(C)[C@](N)(C(=O)O)c1ccccc1	-1%[5.75 µM]	15%[5.75 µM]	?	>57
Cc1oc(C(=O)O)cc1COc1ccc2c3c(c(=O)oc2c1C)CCCC3	1%	-5%	-11%	.
O=C(COC(=O)c1cccc(NC(=O)c2ccco2)c1)c1ccc(Br)cc1	1%	-24%	13µM*	>57
Cc1cccc(C(=O)Nc2ncc(CN3CCOCC3)s2)c1	-3%	14%	3%	>57
CC1CCN(Cc2ccc(NC(=O)CC3Oc4ccccc4NC3=O)cc2)CC1 (stereo not drawn)	12%	4µM*[single pt active]	-5%	>57
CS(=O)(=O)N1CCC(C(=O)N2CCC(Cc3ccccc3)CC2)CC1	?	13µM*	3%	>57
Cc1ccc2nc(CSc3nnc(Cc4cccs4)n3C3CCCCC3)cc(=O)n2c1	-9%	88%	?	>57
COc1ccc(OC)c(C2CC(=O)N3CN(c4ccccc4F)CSC3=C2C#N)c1 (stereo not drawn)	12%	4µM*[single pt active]	-7%	>57
O=C(CSc1nc2c(c(=O)n1-c1ccc(F)cc1)SCC2)Nc1ccc2c(c1)OCO2	-4%	-15%	-2%	>57
Cc1csc(NC(=O)C(CC(C)C)NS(=O)(=O)c2ccc3c(c2)oc(=O)n3C)n1 (stereo not drawn)	8%	4µM*[single pt active]	1%	>57
C=CC1=C(C)C2=NC1=CC1=NC(=CC3=NC(=CC4=NC(=C2)C(C)=C4CCC(=O)O)C(CCC(=O)O)=C3C)C(C=C)=C1C.[Zn]	-12%	78%	16µM*	>57
CC(C)COC(=O)C(C#N)c1nc2ccccc2nc1N1CCN(Cc2ccccc2)CC1 (stereo not drawn)	-9%	30%	-7%	>57
CN1CCc2c(sc3c2C(=O)NC(c2ccco2)N3)C1 (stereo not drawn)	22%	9%	?	>57
CCCCN(C)S(=O)(=O)c1ccc(C(=O)Nc2nnc(-c3cccs3)o2)cc1	-1%	16µM*	-4%	>57
CC(N)=O	-2%	12%	.	>57
SMILES	AmpC inh det	AmpC nodet inh	LT uptake inh	SmPrx2 inh
CCCN(CCC)CCCNC(=O)c1cc2cc3ccc(OC)cc3nc2o1	-1%	27%	?	>57
COc1ccc(CNc2cc(-c3cccc(C#N)c3)ncn2)c(OC)c1	-4%	38%	?	>57
N[C@@H](Cc1ccc(O)c(O)c1)C(=O)O	1%[12.8 µM]	-11%[12.8 µM]	-10%[3.58 µM]	>57
CCOc1ccc(C(=O)Nc2cc(C)on2)cc1	7%	0%	-4%	.
Cc1ccccc1C1CC(c2ccccc2)Nc2ncnn21 (stereo not drawn)	10%	4µM*[single pt active]	-23%	>57
NS(=O)(=O)c1ccc(NC(=O)CCC2CCCCC2)cc1	9%	7.9µM*	-22%	.
Cn1c(SCC(=O)NCc2ccc3c(c2)OCO3)nc2scc(-c3cccs3)c2c1=O	-4%	16µM*[single pt active]	-9%	>57
